E coli Lon inh = inhibitors of E. coli Lon protease | purified E. coli Lon protease, fluorescence polarization | inhibition, % at 7.94 µM | actives 0.42% (n = 360,000); in the data active = inhibition above about 13%, passing the limit was not always enough;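 also: 0% = enzyme with probe and DMSO and 100% = no enzyme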
Target sequence (P0A9M0 whole entry, looked up): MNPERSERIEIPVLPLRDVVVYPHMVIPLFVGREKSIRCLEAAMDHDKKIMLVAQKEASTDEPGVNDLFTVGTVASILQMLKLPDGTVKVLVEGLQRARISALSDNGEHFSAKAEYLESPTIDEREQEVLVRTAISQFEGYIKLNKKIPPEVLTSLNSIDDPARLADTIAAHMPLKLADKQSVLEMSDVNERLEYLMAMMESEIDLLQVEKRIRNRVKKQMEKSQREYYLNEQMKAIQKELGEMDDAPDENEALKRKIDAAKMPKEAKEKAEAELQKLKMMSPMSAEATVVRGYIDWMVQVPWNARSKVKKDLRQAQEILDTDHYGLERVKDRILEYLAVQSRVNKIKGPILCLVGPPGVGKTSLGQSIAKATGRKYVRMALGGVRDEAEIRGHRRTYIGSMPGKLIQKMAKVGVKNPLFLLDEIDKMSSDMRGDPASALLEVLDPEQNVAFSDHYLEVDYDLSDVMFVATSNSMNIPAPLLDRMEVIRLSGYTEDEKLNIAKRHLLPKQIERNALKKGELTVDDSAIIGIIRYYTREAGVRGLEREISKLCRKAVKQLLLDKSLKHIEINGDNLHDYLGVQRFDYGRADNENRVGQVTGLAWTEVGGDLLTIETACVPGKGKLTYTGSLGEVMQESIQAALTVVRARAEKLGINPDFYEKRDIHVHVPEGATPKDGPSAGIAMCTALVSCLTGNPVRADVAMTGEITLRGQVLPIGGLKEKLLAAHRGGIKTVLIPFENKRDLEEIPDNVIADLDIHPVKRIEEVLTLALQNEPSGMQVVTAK
Keap1-Nrf2 PPI = disrupts human Keap1 binding to Nrf2 peptide; Q14145; Keap1 Kelch-Nrf2 peptide fluorescence polarization, 1536-well; inhibition, % at 9.4 µM; actives 0.15% (n = 340,000); AID 504523; in the data active = inhibition above about 12%; inconclusive = no clear call, values can overlap the other calls; inactive = below about 7.3%;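 also: human Keap1 Kelch domain with fluorescein labeled Nrf2 9mer peptide probe; 0% = neutral control wells and 100% = peptide positive control; higher means more block of Keap1 binding to Nrf2 peptide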
cardiac RTF act = increases calcium sensitivity of human cardiac regulated thin filaments; IANBD-labeled TnC RTF fluorescence at EC20 calcium; 0% EC20 calcium, 100% full calcium; actives 0.24% (n = 340,000); AID 493008; P19429+P45379; activation, % at 7.2 µM;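 active = activation above the mean over all tested compounds plus 3 SD, cut at about 30% in these data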;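 also: rise in fluorescence read as greater calcium sensitivity of cardiac thin filaments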
RTF Ca sens inh = cardiac RTF calcium desensitization; IANBD-labeled cardiac RTF, Ca2+ fluorescence; P19429+P45379; inhibition, % at 7.15 µM; AID 493244; actives 0.12% (n = 340,000);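 active = inhibition above the mean inhibition of all tested compounds plus 3 SD, cut at about 17% in these data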;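 also: assay run at fixed EC70 calcium of 1.6 mM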
LANA DNA inh = KSHV C-LANA DNA binding inhibition | MBP-C-LANA/FAM-LBS DNA binding, fluorescence polarization | inhibition, % at 9 µM | actives 0.078% (n = 340,000);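 active = highest replicate inhibition at or above 60% at 9 µM, even if other replicates fall short; inactive = all replicates below 60% inhibition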;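 also: 0% = neutral control wells and 100% = 4 µM acridine orange control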
* = called active by the depositor; i = inactive; ? = inconclusive; . = no result given; + = active, no number. Sampled rows, rich in hits. Any-hit rate of the full collection: about 0.82%.

SMILES	E coli Lon inh	Keap1-Nrf2 PPI	cardiac RTF act	RTF Ca sens inh	LANA DNA inh
COc1ccc(OC)c(-c2cc(C(=O)N/N=C/c3ccc(F)cc3)c3ccccc3n2)c1	-5.2	.	.	.	.
O=C(O)/C=C/C(=O)c1ccc2c(c1)CCc1ccccc1-2	-3.7	-31.3	-3.3	-8.7	3.1
OC(c1ccc(F)c(F)c1)c1nc(-c2cccc(C(F)(F)F)c2)cs1 (stereo unspecified)	-12.1	.	.	.	.
CCc1ccc(Nc2n[n+](-c3ccccc3)c(-c3ccc(N(CC)CC)cc3)s2)cc1	-401.4	-18.4	33.4*	-61.2	3.5
O=C(CSc1nnc(Cc2cc(=O)[nH]c(=O)[nH]2)n1-c1ccc(F)cc1)NC1CCCC1	16.2*	-3.6	5.0	-0.9	6.5
CCOC(=O)c1c(-c2ccccc2)csc1NC(=O)/C(C#N)=C\c1ccc(O)c(OC)c1	i	-7.2	39.8*	-63.6	-1.1
Cc1cccc(C)c1OCC(O)CNC(C)c1ccccc1 (stereo unspecified)	-1.9	-7.0	-4.3	0.5	-0.7
C[n+]1c2cc(N)ccc2cc2ccc(N)cc21	-10.1	+	+	i	195.3*
O=C1CSC(=S)N1/N=C/c1cc(Br)c(O)c(Br)c1	i	-262.9	56.0*	-120.3	-22.0
NC(=S)Nc1cc2ccccc2c2ccccc12	9.8	1.6	5.5	-0.3	0.8
Cn1cnnc1SCC(=O)Nc1ccccc1	-7.9	-4.5	1.5	-4.9	-1.3
CCOc1ccc(N(C)c2ccc(/C=C3/SC(=S)NC3=O)cc2)cc1	-120.6	-5.2	44.7*	-58.5	-2.3
O=C(N=Nc1c(O)[nH]c2ccccc12)Nc1ccccc1	-7.3	-6.4	0.5	-5.5	-1.8
O=c1[nH]c2ccc(N=Cc3c(O)ccc4cc(Br)ccc34)cc2[nH]1	-147.8	-2.7	30.4*	-12.9	0.4
CCCCNC(=O)C1(C)CCN1C(=O)c1ccc2c(c1)CCO2 (stereo unspecified)	-3.1	.	.	.	.
O/C=c1\ccc2cccc3nc(C(F)(F)F)nc1c23	-88.0	-9.7	124.1*	-80.7	16.0
c1ccc(-c2cnn3c(-c4ccccc4)c(-c4ccccc4)nc3n2)cc1	-176.8	4.1	378.1*	-236.5	0.7
COc1cc(OC)c(OC)cc1/C=C/C(=O)c1ccc(NS(=O)(=O)c2ccc(C)cc2)cc1	-97.3	-5.3	34.9*	-28.6	0.1
COc1ccc(-n2nc3c(N4CCC(C(=O)NCc5ccco5)CC4)nnc(C)c3c2C)cc1	-0.5	-4.9	29.7*	-1.9	0.0
c1coc(CNC2CCCCC2)c1	-7.2	-2.6	1.1	-3.2	1.5
C=CCOC(=O)c1cc(-c2ccc(/C=C3\C(=O)NC(=O)C(C#N)=C3C)o2)ccc1Cl	-44.0	3.1	-11.8	-4.6	80.6*
O=C(Nc1cccc2ccccc12)c1csc([C@@H]2O[C@H](CO)[C@@H](O)[C@H]2O)n1	3.9	.	.	.	.
COC(=O)c1ccc(CS(=O)(=O)c2ccc(F)cc2)o1	3.9	0.1	31.8*	-3.3	4.4
OCC[n+]1ccc(/C=C/c2c[nH]c3ccccc23)cc1	-255.5	-162.6	188.8*	-275.1	-19.3
O=C(CCCN1C(=O)/C(=C\c2cccs2)SC1=S)Nc1ccc(O)cc1C(=O)O	-20.2	-7.4	-1.6	-2.9	-0.1
SMILES	E coli Lon inh	Keap1-Nrf2 PPI	cardiac RTF act	RTF Ca sens inh	LANA DNA inh
Cc1nc(-c2cccc(NC(=O)c3cccc(S(=O)(=O)N4CCCC4)c3)c2)cs1	-6.0	-6.0	0.5	-7.6	0.2
CCOC(=O)C1CCN(C(=O)c2ccccc2)c2scc(-c3ccccc3)c2C1=O (stereo unspecified)	-5.8	.	.	.	.
COc1ccc(C(NC(=O)C2CCN(CCc3ccccc3)CC2)c2ccccn2)cc1 (stereo unspecified)	-7.6	.	.	.	.
COc1ccc(C2=Cc3ccc(OC(C)=O)cc3OC2)cc1	-9.2	-3.3	0.0	-15.2	-1.3
O=C(Cc1ccccc1F)Nc1ccccc1-c1ccccc1	1.3	-0.8	-2.1	-1.4	-0.3
O=C(COC(=O)c1cccnc1Cl)Nc1ccc(N2CCOCC2)cc1	-2.0	.	.	.	.
CC(=O)NCC(=O)OCC(=O)Nc1ccc(C(C)=O)cc1	-4.5	-5.3	6.2	-22.2	0.9
CC(C)[C@@H]1Cc2[nH][nH]c(=O)c2[C@H](C(C)C)O1	-5.1	.	.	.	.
CCOC(=O)c1ccc(NC(=O)[C@@H](NC(N)=O)C(C)C)cc1	-3.7	3.6	-1.0	-2.5	0.6
Cc1cc(S(=O)(=O)NC2CCN(Cc3ccccc3)CC2)c(C)cc1Cl	-10.6	-0.4	1.1	-5.8	82.2*
COc1cccc(N2CCN(C(=O)CSc3ccc(F)cc3)CC2)c1	-6.9	4.1	-2.5	-6.5	-0.6
CCOC(=O)c1ccc2nc(C)c(CCC(C)=O)c(Cl)c2c1	19.6*	-6.0	-7.8	2.8	0.4
O=C(CSc1nnc(-c2ccco2)c(-c2ccco2)n1)Nc1ccccc1	157.4*	-0.8	-5.6	1.4	6.2
Cc1ccc2[nH]c(C)c(/C=C/c3cc[n+](C)cc3)c2c1	i	-188.0	154.1*	-159.2	-52.8
O=C1C(NS(=O)(=O)c2ccccc2)=C(N2CCN(c3ccc(F)cc3)CC2)C(=O)c2ccccc21	-2.1	0.0	0.6	-1.9	1.7
Cc1ccc(S(=O)(=O)N2CCCCC2CCNC(=O)C(=O)NCc2ccccc2)cc1 (stereo unspecified)	-11.1	-0.2	-7.9	2.7	1.0
CC(=O)Oc1ccc2c(c1)OC(c1ccccc1)CC21CC(C)(C)NC(=S)N1 (stereo unspecified)	-3.4	-4.4	-0.5	-6.1	-3.0
CCn1c(=O)c(C(=O)CN2CCCc3ccccc32)c(N)n(Cc2ccccc2)c1=O	-32.7	-5.1	31.5*	-67.1	0.6
CCN(CC)c1ccc(/C=C2\C(=O)c3ccc(C(=O)O)cc3C2=O)cc1	i	-188.7	73.8*	-98.3	-45.0
COc1cc(C(=O)Nc2ccc(Cl)c(C(F)(F)F)c2)cc(OC)c1OC	-14.3	-1.9	33.5*	0.2	1.8
O=C(NCC1CCCO1)c1cn(Cc2ccccc2)nc1-c1ccc(Cl)cc1 (stereo unspecified)	-4.8	-3.6	1.2	-5.4	1.9
CCc1ccc(NC(=O)COC(=O)/C=C/c2c(C)nn(C3CCS(=O)(=O)C3)c2Cl)cc1 (stereo unspecified)	1.6	-3.3	5.8	-10.9	-2.3
CCC(CC)CN1CCN=C1N(C)C	-0.7	-3.4	5.0	1.1	-1.1
CCOc1ccc(C(C)=O)cc1COC(=O)CNC(=O)C12CC3CC(CC(C3)C1)C2	3.4	-1.4	-3.7	-7.1	-3.0
